In general, Inhibition refers to how much of the control response was suppressed.

This passage reports Inhibition results from ChEMBL document CHEMBL1157539, “Thousands of chemical starting points for antimalarial lead identification” (Nature, 2010).

Molecules are shown by their SMILES.

This test relates to Plasmodium falciparum. The experiment in a line: GSK_TCMDC: Inhibition of Plasmodium falciparum Dd2 in whole red blood cells, using parasite LDH activity as an index of growth. Test compounds present at 2uM. It counts as functional.
In the case of `CCc1cc(NCc2ccncc2)nc(Nc2ccc(F)cc2)n1`, the Inhibition was found to be 17%.

In turn, `N=C(NCCCCCCCCNC(=N)Nc1ccc(Cl)cc1)Nc1ccc(Cl)cc1` displayed an Inhibition of 89%.

`CCN(CC)c1ccc(C(c2ccc(N(CC)CC)cc2)c2ccc([N+](=O)[O-])cc2)cc1`: the Inhibition is on record as 63%.

In turn, `Cc1ccnc(NC(=O)c2cc(-c3cccc([N+](=O)[O-])c3)nc3onc(C)c23)c1` registered an Inhibition of 44%.

Consider `O=C(NCCc1ccc(O)cc1)n1c2ccccc2c2ccccc21`, for which the Inhibition worked out at 76%.

As to `COc1cccc(C23NC(=Nc4nc5ccccc5[nH]4)NC2(c2cccc(OC)c2)NC(=Nc2nc4ccccc4[nH]2)N3)c1` (centres undefined), the Inhibition is on record as 99%.

In turn, `COc1ccc2nc3cc(Cl)ccc3c(NCCCO)c2c1` showed an Inhibition of 100%.

As to `COc1cc2nc(NCCc3ccccc3)nc(NCCc3ccccc3)c2cc1OC`, the Inhibition was 100%.

`CCCc1c(Cl)cc(CNCCCNc2nc3ccncc3[nH]2)cc1Cl`: the Inhibition was found to be 0%.

For the compound `CC[C@H](NC(=O)c1c(CCCN2CCN(c3ccccc3)CC2)c(-c2ccccc2)nc2cc(O)ccc12)c1ccccc1`, the Inhibition was 97%.

On to `CN1CCN(CCc2ccc3nc(-c4csc(Cc5cc(Cl)ccc5OCc5ccccc5)n4)[nH]c3c2)CC1`, for which the Inhibition turned out to be 97%.

For the compound `Cc1ccc2[nH]c(C)cc(=NN=Cc3ccccc3F)c2c1`, the Inhibition was found to be 100%.

`COc1cc(Cc2cnc(N)nc2N)cc(OCCCCC2SC(=O)NC2=O)c1OC` (centres undefined): the Inhibition was determined as 0%.

With `O=C(Nc1cccc(OC2CCN(Cc3ccsc3)CC2)c1)c1ccc(C(F)(F)F)cc1.O=C(O)C(F)(F)F`, the Inhibition was 5%.

For the compound `COc1cccc(NC(=O)Nc2ccc(Nc3nc(C)cc(N(C)C)n3)cc2)c1`, the Inhibition was 100%.

For `Cc1ccc(C(O)CNc2ccnc(Nc3cccc(-c4csc(C)n4)c3)n2)cc1` (centres undefined), the Inhibition stood at 31%.

With `CCOc1cc(C(=O)Nc2ccc3nc(N4CCCCC4)cc(C)c3c2)cc(OCC)c1OCC`, the Inhibition came out at 2%.

Regarding `O=C(NCc1cccc(Br)c1)c1ccc(CNC2CCN(Cc3ccccc3)CC2)cc1.O=C(O)C(F)(F)F`, the Inhibition was 49%.

As to `CN(c1ccccc1C(=O)Nc1ccccc1Oc1ccccc1)S(=O)(=O)c1ccccc1`, the Inhibition was found to be 80%.

The compound `Cc1sc2nc(CSc3ccccc3)nc(N3CCN(CC(=O)NC4CC4)CC3)c2c1C` yielded an Inhibition of 95%.

For the compound `NC(=O)c1cccc(C(=O)Nc2cccc(-c3ccc(-c4nc5cc(C(F)(F)F)ccc5[nH]4)cc3)c2)c1`, the Inhibition is 78%.

`Cc1oc(-c2cccc(Oc3ccccc3)c2)nc1CN(Cc1cnn(C)c1)C(C)C` registered an Inhibition of 61%.

As for `NS(=O)(=O)c1cccc(N/C=C2\C(=O)Nc3ccc(S(=O)(=O)Cc4c(Cl)cccc4Cl)cc32)c1`, the Inhibition was 99%.

Consider `C(=N\Nc1nccc2sc(-c3cccnc3)cc12)/c1cccnc1`, for which the Inhibition turned out to be 54%.

Compound `COc1cc2c(c(Cl)c1OC)CCN(C(=O)C(F)(F)F)CC2c1ccccc1` (centres undefined) registered an Inhibition of 100%.

As to `C[C@H](CNc1ccnc(Nc2ccc3[nH]c(=O)[nH]c3c2)n1)c1ccccc1.O=CO`, the Inhibition is 0%.

`OC(CN1CCN(C2CCCCC2)CC1)Cn1c2ccccc2c2cc(Br)ccc21` (centres undefined) displayed an Inhibition of 89%.

Compound `Cc1[nH]c(C)c(-c2ccc(-c3ccc(C(F)F)cc3)nc2)c(=O)c1Cl` had an Inhibition of 96%.

`Cl.O=c1cc(NCCCNCc2ccc(Cl)c(Cl)c2)[nH]c2cc(Cl)ccc12` gave an Inhibition of 51%.

As for `CCCCc1cc(NCc2ccncc2)nc(Nc2ccc(C)cc2)n1`, the Inhibition was found to be 59%.

Compound `CC1CCN(CC[C@H]2CCCN2S(=O)(=O)c2cccc(NC(=O)c3cc4ccccc4s3)c2)CC1` gave an Inhibition of 41%.

The compound `CCOc1c(Cl)cc(Cl)cc1CNCCCNc1nc2ccccc2[nH]1.Cl` registered an Inhibition of 1%.

For the compound `CCC(CC)CN1C(=O)C(C)(c2ccccc2)N=C1N.O=C(O)C(F)(F)F` (centres undefined), the Inhibition was determined as 11%.

Compound `O=C(/C=C/c1ccc(Cl)c(Cl)c1)NCCCCCN1CCC(CCNC(=O)/C=C/c2ccccc2F)CC1` registered an Inhibition of 1%.

As to `CCN(CCCN1CCCC1)c1cc(C)nc(Nc2ccc(Cl)cc2)n1.O=C(O)C(=O)O`, the Inhibition came out at 12%.

In the case of `CN1CCN(CCCN(Cc2cccc(-c3ccc(CNCc4ccc5c(c4)OCO5)cc3)c2)C(=O)Nc2ccccc2)CC1.O=C(O)C(F)(F)F`, the Inhibition came to 69%.

As to `CN(C)CCNc1nccc(N2CCc3ncnc(Nc4ccc(OCc5cccc(F)c5)c(Cl)c4)c3C2)n1`, the Inhibition was 97%.

With `O=C(Nc1cccc(C(F)(F)F)c1)Nc1cc(F)c(F)cc1Cl`, the Inhibition amounted to 98%.

As to `Cn1nc(-c2cccc(CNC3CCc4ccccc43)c2)c2cnc(NCCCN3CCCC3)nc21` (centres undefined), the Inhibition is 15%.
